Inconclusive results are not listed. A call without a number means that no potency is given here. Activity calls are given as the source filed them. Calls follow the shape of the dose curve; as a rule, active = well fitted inhibition curve with a large enough effect; inconclusive = small, poorly fitted or top-dose-only effect; inactive = no such curve, though single readings can be large or run the other way.
Potency is read from the fitted curve at half-maximal effect.

A short description of the experiment: BET inhibitor-based combinations targeting novel dependencies in MECOM-rearranged (r) AML: OCI-AML3 cell line (AID 2202232). Also: nearly all actives have a fitted effect of over 35% in size. The note with it: CellTiter-Glo luminescence, 48 h; Potency: OCI-AML3 viability; series mostly up to 46 µM. The source says:
Ecotropic viral insertion site 1 (EVI1) is located on chromosome 3q26.2 as part of the MECOM (MDS and EVI1 complex) locus. Under normal hematopoiesis, EVI1 is a regulator of hematopoietic stem cell maintenance and self-renewal and EVI1 levels decrease as the cells differentiate. In approximately 5-10% of de novo acute myeloid leukemia (AML) EVI1 is aberrantly expressed, including Chromosomal inv(3)(q21;q26.2) or t(3;3)(q21;q26.2) alterations (MECOM-r) that account for about 50% of AML with EVI1 overexpression 31. AMLs with high levels of EVI1 have a poor prognosis and an overall survival time averaging between 10-14 months. EVI1 overexpression confers resistance in leukemia cells, highlighting the need to develop new targeted therapies for EVI1 overexpressing AMLs.
Here, we performed an unbiased chemical drug screening by evaluating the single agent activity of a collection of 2,480 oncology-focused, approved and investigational drugs (NCATS Mechanism Interrogation Plates, MIPE v5.0) against a panel of seven AML cell lines. These included four MECOM-r cell-lines (AML-191, AML-194, UCSD-AML1 and HNT-34) and three non-MECOM-r AMLs (MV4-11, OCI-AML3 and SET-2). Exploiting the mechanistic redundancy built in the library, we identified target-level sensitivities in MECOM-r AML cells and relative activity as compared to other AML subtypes.
A collection of 2480 mechanistically annotated dugs (MIPE v5.0) was used to screen four 3q26.2 rearranged AML cell lines and three non-3q26.2 rearranged AML cell lines. This library purposely exploits redundancy by including multiple inhibitors of key onco-targets, while simultaneously encompassing mechanistic diversity, targeting more than 800 distinct mechanisms of action. Briefly, cells were seeded in 5 uL of growth media using a Multidrop Combi dispenser into 1536 well white polystyrene tissue culture treated plates (Corning) at a density of 500cells/well. For each cell-line, for each of the 2480 drugs in MIPE v5.0 library, an 11-point dose curve was generated via a 1536 pin-tool. Plates were incubated for 48 hr at standard incubator conditions, covered by a stainless steel gasketed lid to prevent evaporation. Cell viability was determined by luminescence based, Cell Titer Glo assay (Promega). In detail, 3 uL of Cell Titer Glo were added to each well and plates were incubated at room temperature for 15 min with a stainless-steel lid in place. Luminescence readings were taken using a Viewlux (PerkinElmer) with a 2 s exposure time per plate. Compound dose-response curves were normalized to DMSO and empty well controls on each plate. Quantitative drug activity data from dose-response curves was determined utilizing area Under the Curve (AUC) and Z-transformed AUC (Z-AUC, a mean-centering transformation applied to each individual cell-line screened).
A general note: Cellular ATP, detected with luciferase, serves as a proxy for viable cell number.
Turning to `Cc1ccccc1-n1c(Cn2ncc3c(N)ncnc32)nc2cccc(C)c2c1=O`, the Potency entry was “inactive”.
The entry for `C[C@]12CC[C@@H]3[C@@H](CCC4=CC(=O)CC[C@@H]43)[C@@H]1CC[C@@H]2OC(=O)CCc1ccccc1` is “inactive”.
As to `CO/C1=C/C(C)=C\[C@@H](C)[C@@H](O)[C@@H](C)C/C(C)=C\C=C/[C@H](OC)[C@@H]([C@@H](C)[C@@H](O)[C@H](C)[C@@]2(O)C[C@@H](O)[C@H](C)[C@@H](C(C)C)O2)OC1=O`, the Potency was 124 nM (active).
With `Cc1cccc(C)c1NC(=O)CN1CCCC1=O` the entry was “inactive”; with `CC(N[C@H]1C[C@@H]1c1ccccc1)c1ccc2c(c1)OCCO2` (stereo not given in full), “inactive”; with `CC(=O)c1c(O)c(C)c(O)c(Cc2c(O)c3c(c(C(=O)/C=C/c4ccccc4)c2O)OC(C)(C)C=C3)c1O`, “inactive”.
Regarding `CN(C)CCN(C)CCc1ccc(Cl)c(Cl)c1`, the Potency result was “inactive”.
Take `O=C1CC[C@@]2(O)[C@H]3Cc4ccc(O)c5c4[C@@]2(CCN3CC2CC2)[C@H]1O5`: the Potency entry was “inactive”.
Take `Clc1ccccc1C(c1ccccc1)(c1ccccc1)n1cccn1`: the Potency result was “inactive”.
The entry for `COc1cc(C)[nH]c(=O)c1CNC(=O)c1c(C)n([C@H](C)C2CCOCC2)c2ccccc12` is “inactive”; for `CC(=O)N1N=C(c2ccc(N)cc2)c2cc3c(cc2C[C@H]1C)OCO3` it is “inactive”.
With `C/C1=C/C[C@@H](/C(C)=C/c2csc(C)n2)OC(=O)C[C@H](O)C(C)(C)C(=O)[C@H](C)[C@@H](O)[C@@H](C)CCC1` the figure was 59 nM (active); with `CC[C@@]1(O)C(=O)OCc2c1cc1n(c2=O)Cc2cc3ccccc3nc2-1`, 13.2 nM (active).
In the case of `C[C@@H]1O[C@@H](O[C@H]2C[C@@H](O)[C@]3(CO)[C@H]4[C@H](O)C[C@]5(C)[C@@H](C6=CC(=O)OC6)CC[C@]5(O)[C@@H]4CC[C@]3(O)C2)[C@H](O)[C@H](O)[C@H]1O`, the Potency is 66.1 nM (active).
With `C/C=C(/C)C(=O)O[C@H]1C(C)=C2[C@H]([C@@H]1OC(=O)CCCCCCC)[C@@](C)(OC(C)=O)C[C@H](OC(=O)CCC)[C@@]1(O)[C@H]2OC(=O)[C@@]1(C)O` the figure was 662 nM (active); with `C[C@]12CC[C@H](O)CC1=CC[C@@H]1[C@@H]2CC[C@]2(C)C(=O)CC[C@@H]12`, “inactive”.
With `O=C(N[C@H]1CN2CCC1CC2)c1ccc(Cl)cc1` the entry was “inactive”; with `CN1C(=O)COc2c(C(=O)NC3CN4CCC3CC4)cc(Cl)cc21` (stereo not given), “inactive”; with `C[C@]12Cc3cn[nH]c3C[C@@H]1CC[C@@H]1[C@@H]2CC[C@@]2(C)[C@H]1CC[C@]2(C)O`, “inactive”.
For `COC(=O)[C@]12CCC(C)(C)C[C@H]1[C@H]1C(=O)C=C3[C@@]4(C)C=C(C#N)C(=O)C(C)(C)[C@@H]4CC[C@@]3(C)[C@]1(C)CC2`, the Potency is 2630 nM (active).
The entry for `Cc1c(N)nc([C@H](CC(N)=O)NC[C@@H](N)C(N)=O)nc1C(=O)N[C@H](C(=O)N[C@@H](C)[C@H](O)[C@@H](C)C(=O)N[C@@H](C(=O)NCCc1nc(-c2nc(C(=O)NCCC[S+](C)C)cs2)cs1)[C@@H](C)O)C(O[C@H]1O[C@H](CO)[C@H](O)[C@@H](O)[C@H]1O[C@H]1O[C@H](CO)[C@@H](O)[C@H](OC(N)=O)[C@@H]1O)c1cnc[nH]1` (stereo not given in full) is “inactive”; for `O=c1[nH]c2ccc(Cl)cc2c(N[C@@H]2CN3CCC2CC3)c1-c1nc2ccccc2[nH]1` it is 417 nM (active); for `COC(=O)[C@@]12OC[C@]34[C@H]([C@@H](O)[C@@H]1O)[C@@]1(C)CC(=O)C(O)=C(C)[C@@H]1C[C@H]3OC(=O)[C@H](OC(=O)/C=C(\C)C(C)C)[C@@H]24` it is 7.4 nM (active).
With `C=C(C)[C@@H]1CCC(C)=C[C@H]1c1c(O)cc(CCCCC)cc1O` the figure was 20900 nM (active).
For `COCC1(CO)C(=O)C2CCN1CC2` (stereo not given), the Potency was 4680 nM (active).
As to `CN[C@@H]1Cc2cccc3[nH]c(=O)n(c23)C1`, the Potency result is “inactive”.
With `CC(C)(O)/C=C\C(=O)[C@](C)(O)[C@H]1[C@H](O)C[C@]2(C)[C@@H]3CC=C4[C@@H](C=C(O)C(=O)C4(C)C)[C@]3(C)C(=O)C[C@@]12C` the figure was 417 nM (active); with `COC12C(COC(N)=O)C3=C(C(=O)C(C)=C(N)C3=O)N1CC1C2N1C` (stereo not given), “inactive”; with `O=C(NCCCNc1nc(Nc2ccc(N3CCOCC3)cc2)ncc1C1CC1)C1CCC1`, 14800 nM (active).
With `C/C(=C\c1csc(C)n1)[C@@H]1C[C@@H]2O[C@]2(C)CCC[C@H](C)[C@H](O)[C@@H](C)C(=O)C(C)(C)[C@@H](O)CC(=O)O1` the figure was 5.9 nM (active); with `CCOC(=O)c1c(C(C#N)=CN)c2ccc(Cl)c(Cl)c2n1C`, “inactive”.
With `CC(=O)OC[C@H]1O[C@@H]([S-])[C@H](OC(C)=O)[C@@H](OC(C)=O)[C@@H]1OC(C)=O.CC[PH+](CC)CC.[Au]` the figure was 296 nM (active); with `CN1C(=O)CCS(=O)(=O)C1c1ccc(Cl)cc1` (stereo not given), “inactive”.
As for `CCCN1CCO[C@@H]2c3cc(O)ccc3OC[C@H]21`, the Potency entry is “inactive”.
With `CN(C)NC(=O)CCC(=O)O` the entry was “inactive”; with `O=C(O)CNC(=O)C1C(=O)N(C2CCCCC2)C(=O)N(C2CCCCC2)C1=O`, “inactive”; with `O=C(O)CNC(=O)c1c(O)c2ccccc2n(Cc2ccccc2)c1=O`, “inactive”.
`O=C(N[C@@H](COc1ccc2[nH]c(=O)[nH]c2c1)c1ccccc1)c1cccn(Cc2ccc(F)c(F)c2)c1=O`: the Potency is 10500 nM (active).
The figure for `CC1(N2CCC(n3c([C@@H]4CCCNC4)nc4ccccc43)CC2)CCCCCCC1` is 16600 nM (active).
The figure for `C[C@@H]1CC[C@H]2[C@@H](C)C(=O)O[C@@H]3O[C@@]4(C)CC[C@@H]1[C@]32OO4` is 1180 nM (active).

For the origin of these results see PubChem BioAssay (NCATS).
